The campaign covered roughly 63,000 compounds. About 1,100 (1.7%) were called active. The list comes from a sample in which actives are over-represented; it also holds similar structures and randomly drawn compounds. Results with a measured potency or affinity are listed apart. Values without a mark were called inactive.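 Rule for the calls: active = compounds whose percent cytotoxicity in the single-dose primary screen, scaled between solvent and toxic-drug controls, exceeds 50; inactive = the rest.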
Assay: cytotoxicity in KRAS-transformed pancreatic duct cells, primary screen, cell-based, fluorescence, HTS (AID 431);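 note: 0% = DMSO solvent wells and 100% = doxorubicin-treated wells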
Conditions: HPDE-C7K KRASV12 cells, Alamar Blue viability, 48 h; at 10 µM; stronger effect = higher value

Q: With Cc1ccc(C(=O)CSC2=C(C#N)C(c3ccco3)CC(=O)N2)c(C)c1 (stereo not drawn) as the molecule, how does the cytotoxicity read?
A: 5%

Q: Which cytotoxicity does the source give for CCC(C)NC(=O)CN(c1ccc2c(c1)OCO2)S(=O)(=O)c1c(C)n[nH]c1C (stereo not drawn) here?
A: 3.1%

Q: With Cn1nccc1/C=C(/C#N)S(=O)(=O)c1ccccc1 as the molecule, how does the cytotoxicity read?
A: -21.9%

Q: With O=C(Nc1ccc2nc(-c3ccccc3)oc2c1)c1ccco1 as the molecule, how does the cytotoxicity read?
A: 71.7% (active)

Q: For COc1ccc(CC(C)N2CCN(c3ccccc3OC)CC2)cc1OC (stereo not drawn), which cytotoxicity is on record?
A: 8.7%

Q: For CCCCOC(=O)Nc1ccccc1C(N)=O, which cytotoxicity is on record?
A: -5.7%

Q: For Cc1ccc2nc(-c3ccccn3)oc2c1, which cytotoxicity is on record?
A: 9.5%

Q: For COc1cccc(C(=O)Nc2nnc(-c3cccs3)o2)c1, which cytotoxicity is on record?
A: 15.6%

Q: For Nc1nonc1C(=O)NCCNCc1ccccc1OCc1ccccc1F, which cytotoxicity is on record?
A: 0.9%

Q: Which cytotoxicity does the source give for COc1ccc(C2=Nn3c(nnc3-c3ccccn3)SC2)cc1OC here?
A: -4.6%

Q: With COc1ccc(-c2nsc3c(N4CCN(S(=O)(=O)c5ccccc5)CC4)ncnc23)cc1 as the molecule, how does the cytotoxicity read?
A: 56.4% (active)

Q: With CCOC(=O)c1cc2c(ccn2C)n1CC(=O)N1CCN(c2ccc(F)cc2)CC1 as the molecule, how does the cytotoxicity read?
A: -18.9%

Q: With COCc1[nH]nc2c1C1(C(=O)Nc3ccc(F)cc31)C(C#N)=C(N)O2 (stereo not drawn) as the molecule, how does the cytotoxicity read?
A: -38.8%

Q: With COc1ccc2c(C)nc(Nc3nc(C)cc(=O)[nH]3)nc2c1 as the molecule, how does the cytotoxicity read?
A: 87.3% (active)

Q: With CCOC(=O)c1c(C)[nH]c(C(=O)CN2C(=O)NC(C)(c3ccc(C)cc3)C2=O)c1C (stereo not drawn) as the molecule, how does the cytotoxicity read?
A: 29.2%

Q: For CC1Cc2cc(C3(O)C(=O)c4ccccc4C3=O)ccc2N1 (stereo not drawn), which cytotoxicity is on record?
A: -0.9%

Q: For O=C(Cn1c(=O)oc2cc(S(=O)(=O)NCc3ccccc3)ccc21)NCc1ccco1, which cytotoxicity is on record?
A: 2.7%

Q: For CCOC(=O)COC(=O)c1ccc(O)cc1, which cytotoxicity is on record?
A: 1.8%

Q: Which cytotoxicity does the source give for Nc1c(S(=O)(=O)c2cccs2)c2nc3ccccc3nc2n1Cc1cccs1 here?
A: -15.3%

Q: Which cytotoxicity does the source give for COc1ccc2c(c1OC)C(=O)N1c3ccccc3C(=O)N(c3ccc(F)cc3)C21 (stereo not drawn) here?
A: 12.3%

Q: With Oc1ccccc1-c1nc(NCCN2CCOCC2)c2ccccc2n1 as the molecule, how does the cytotoxicity read?
A: 59.3% (active)

Q: With COc1ccc(-c2nc3c(c(SCC(=O)N4CCOCC4)n2)COC(C)(C)C3)cc1 as the molecule, how does the cytotoxicity read?
A: 52.7% (active)

Q: With COc1ccc(NC(=O)CC2C(=O)N(c3ccc(OC)cc3)C(=O)N2CCN2CCN(C)CC2)cc1 (stereo not drawn) as the molecule, how does the cytotoxicity read?
A: -7.8%

Q: Which cytotoxicity does the source give for COC(=O)c1ccc(C2C(C#N)=C(N)Oc3cc(C)n(C)c(=O)c32)cc1 (stereo not drawn) here?
A: -10.1%

Q: Which cytotoxicity does the source give for O=C(CSc1ncnc2sc3c(c12)CCCCC3)NCc1ccco1 here?
A: 1.1%

Q: With CCc1nnc(NC(=O)c2ccc(S(=O)(=O)N(CCOC)CCOC)cc2)o1 as the molecule, how does the cytotoxicity read?
A: -0.3%

Q: Which cytotoxicity does the source give for COc1cc2c(cc1OC)C(/C(C#N)=N\O)=NC(C)(C)C2 here?
A: 7%

Q: For Cc1ccc2oc(-c3ccc(NC(=O)c4cccnc4)cc3)nc2c1, which cytotoxicity is on record?
A: 56.9% (active)

Q: With COC(=O)CSc1ncnc2c1sc1nc(-c3ccco3)c3c(c12)CC(C)(C)OC3 as the molecule, how does the cytotoxicity read?
A: 15.4%

Q: Which cytotoxicity does the source give for CCNc1sc(C(=O)c2cccs2)c(N)c1-c1nc2ccccc2s1 here?
A: 74.9% (active)

Q: With O=C(Nc1ccc(N2CCOCC2)cc1)c1ccc2nc(-c3ccco3)c(-c3ccco3)nc2c1 as the molecule, how does the cytotoxicity read?
A: -26.4%

Q: Which cytotoxicity does the source give for CCN(CC)CCN1C(=O)C(O)=C(C(=O)c2sc(C)nc2C)C1c1cccnc1 (stereo not drawn) here?
A: -8.8%

Q: With COc1ccc(-c2noc(COc3ccc4ccccc4c3Br)n2)cc1OC as the molecule, how does the cytotoxicity read?
A: 58% (active)

Q: Which cytotoxicity does the source give for CCOC(=O)c1c2n(c3ccc(O)cc13)CCCCC2 here?
A: 2.9%

Q: With CCCn1c(NC(=O)c2ccccc2)nc2ccccc21 as the molecule, how does the cytotoxicity read?
A: -14.1%

Q: Which cytotoxicity does the source give for CCOc1cc2c(C)cc(=O)oc2cc1Cl here?
A: 0.2%

Q: Which cytotoxicity does the source give for COc1ccc(S(=O)(=O)N(C)CC(=O)N2CCC(C)CC2)cc1Cl here?
A: 9.5%

Q: For Cc1cc(C)c(C)c(S(=O)(=O)NCc2cccnc2)c1C, which cytotoxicity is on record?
A: -6.4%

Q: Which cytotoxicity does the source give for Cc1nnc(SCC(=O)n2c3c(c4ccccc42)CCCC3)s1 here?
A: 6.2%

Q: Which cytotoxicity does the source give for COc1cc(S(=O)(=O)NCC2CCCO2)c(OC)cc1Cl (stereo not drawn) here?
A: -5.9%

Q: Which cytotoxicity does the source give for CCOc1ccc(OCc2ccc(C(=O)O)o2)cc1 here?
A: -2.9%

Q: Which cytotoxicity does the source give for COc1ccc(-n2ncc3c(N4CCN(c5cc(C)ccc5C)CC4)ncnc32)cc1 here?
A: 15.6%

Q: For N#CC1=C(SCC(=O)c2ccccc2)NC2=C(C(=O)CCC2)C1c1ccco1 (stereo not drawn), which cytotoxicity is on record?
A: 41.2%

Q: Which cytotoxicity does the source give for CCC(=O)Nc1ccc(NC(=O)c2cc3ccccc3o2)cc1 here?
A: -17.1%

Q: For Cc1cc(C)c(S(=O)(=O)Nc2ccc(O)cc2)cc1C, which cytotoxicity is on record?
A: 13%

Q: For c1ccc2c(c1)oc1c(NCCN3CCOCC3)ncnc12, which cytotoxicity is on record?
A: -2.7%

Q: For CC(C)C[C@H](N)c1nnc(S(=O)(=O)Cc2cccc(F)c2)o1, which cytotoxicity is on record?
A: -7.4%

Q: Which cytotoxicity does the source give for O=C(Cn1nnc(-c2cc(Cl)ccc2-n2cnnn2)n1)N1CCCc2ccccc21 here?
A: -0.5%

Q: With O=C(Nc1ccccc1N1CCCC1)c1ccc(Br)o1 as the molecule, how does the cytotoxicity read?
A: -3.3%

Q: Which cytotoxicity does the source give for COc1ccc(S(=O)(=O)N(C)CC(=O)NC2CC2)cc1 here?
A: -20.5%

Q: For COC(=O)c1c(N)sc(C(C)=O)c1C, which cytotoxicity is on record?
A: 0%

Q: With CC1CC(=O)N(Cc2ccccc2)c2ccccc2N1C=O (stereo not drawn) as the molecule, how does the cytotoxicity read?
A: 7.1%

Q: With Cc1ccc(S(=O)(=O)CCC(=O)OCC(=O)Nc2cc(C)on2)cc1 as the molecule, how does the cytotoxicity read?
A: -22.1%

Q: With CCOC(=O)N1CCN(c2c(N3CC=C(c4ccccc4)CC3)c(=O)c2=O)CC1 as the molecule, how does the cytotoxicity read?
A: -2.9%

Q: For COc1cc(OC)cc(-c2nnc(SCC(=O)N3c4ccccc4Sc4ccccc43)o2)c1, which cytotoxicity is on record?
A: -24.8%

Q: Which cytotoxicity does the source give for O=C(Nc1cccc(NC(=O)N2CCN(c3ccccc3)CC2)c1)N1CCN(c2ccccc2)CC1 here?
A: 61.3% (active)

Q: For c1ccc(CN2CCN(c3nc4ccccc4n4cnnc34)CC2)cc1, which cytotoxicity is on record?
A: 1.8%

Q: With Cc1cc2c(N=O)c(NO)ccc2[nH]1 as the molecule, how does the cytotoxicity read?
A: 79.2% (active)

Q: With COc1ccc(C2C(C#N)=C(SC)NC3=C2C(=O)CC(C)(C)C3)cc1 (stereo not drawn) as the molecule, how does the cytotoxicity read?
A: -1.7%

Q: For CC(=O)Nc1cc(-c2nn3c(C)nnc3s2)ccc1C, which cytotoxicity is on record?
A: 6.7%

Q: For O=C(NC1CCCCC1)C1CCCN1C(=O)NCc1ccccc1 (stereo not drawn), which cytotoxicity is on record?
A: 11.8%

Q: With COc1ccc(C2N=C(Nc3ccc(C)cc3)Nc3nc(C)cc(=O)n32)cc1 (stereo not drawn) as the molecule, how does the cytotoxicity read?
A: 2.4%

Q: For Cc1cccc2cc(CN(CCCO)C(=O)Nc3ccccc3Cl)c(=O)[nH]c12, which cytotoxicity is on record?
A: -2.4%

Q: For N#Cc1c2c(c(=S)n(-c3ccccc3)c1N)CCCC2, which cytotoxicity is on record?
A: 0.5%

Q: With Cc1c(NC(=O)Nc2ccc(Cl)cc2)c(=O)n(-c2ccccc2)n1C as the molecule, how does the cytotoxicity read?
A: -17%

Q: For Cc1ccc(C(=O)CC(C(=O)O)n2ccc(C)n2)cc1 (stereo not drawn), which cytotoxicity is on record?
A: 4.5%

Q: Which cytotoxicity does the source give for CCN(C(=O)CSc1nnc(Cn2nnc3ccccc32)o1)c1nc(-c2ccccc2)cs1 here?
A: -0.5%

Q: With Cc1cc(N2C(=O)C(=O)/C(=C(/O)c3ccc(F)cc3)C2c2cccc(Br)c2)no1 (stereo not drawn) as the molecule, how does the cytotoxicity read?
A: 72.5% (active)

From PubChem BioAssay AID431 (Sanford-Burnham Center for Chemical Genomics, 2006)
